The results in this text go back to ChEMBL document CHEMBL4513146, “CO-ADD screening of Karazin Kharkiv National University (Ukraine) compounds”.

The structures appear in SMILES notation. Measured potencies and affinities stand elsewhere.

Test [1] concerns Klebsiella pneumoniae. As to conditions: Concentration 32 ug.mL-1;; ASSAY_TEST Inhibition of Bacterial Growth; detection method Absorption (OD600); MEDIA CAMHB; plate type 384well; NBS; CORNING #3640; time 18 hr.
For test [2], the system named is Candida albicans. The conditions noted are these: Concentration 32 ug.mL-1; ASSAY_TEST Inhibition of Fungal Growth; detection method Absorption (OD530).
In test [3] the test system is Cryptococcus neoformans. The conditions noted are these: Concentration 32 ug.mL-1; ASSAY_TEST Inhibition of Fungal Growth; detection method Resazurin; Absorption (OD600-OD570); plate type 384well; NBS; CORNING #3640.

As for `O=C(Cn1nc2c3cc(-c4ccc(Cl)cc4)nn3ccn2c1=O)Nc1ccc2c(c1)OCCO2`, the Inhibition in test [1] is 7.68%; in test [2], -1.89%; in test [3], -18.54%.

On to `Cc1cccc(C)c1NC(=O)Cn1nc2n(C)c(=O)c3c(c(-c4ccccc4)cn3C)n2c1=O`, for which the Inhibition in test [1] was 10.1%; in test [2], 0.83%; in test [3] it was -9.16%.

As for `COc1cc(OC)c(NC(=O)Cn2nc3c4c5c(sc4ncn3c2=O)CC(C)CC5)cc1Cl` (centres undefined), the Inhibition in test [1] was 11.66%; in test [2], 3.55%; in test [3], -23.25%.

As to `CCC(C)NC(=O)Cn1nc2n(CCC(C)C)c(=O)c3sccc3n2c1=O` (centres undefined), the Inhibition in test [1] is recorded as 0.17%; in test [2] it was -2.39%; in test [3], -17.2%.

With `O=S(=O)(c1cccn2cnnc12)N(Cc1cccc(F)c1)c1cccc(Cl)c1`, the figures for the Inhibition in test [1], in test [2] and in test [3] were 2.34%, 1.27% and -7.2%, respectively.

In the case of `Cc1ccc(-c2cc3c4nn(CC(=O)NCc5ccccc5Cl)c(=O)n4ccn3n2)cc1C`, the Inhibition in test [1] is 7.47%; in test [2] it was -1.05%; in test [3], -5.01%.

For `COc1ccc(NC(=O)Cn2nc3nc(N4CCCCCC4)ccn3c2=O)cc1Cl`, the Inhibition in test [1] is reported as 8.5%; in test [2], 2.73%; in test [3], -7.14%.

As for `COc1ccccc1-n1ccn2c(SCC(=O)NCc3ccc(Cl)cc3)nnc2c1=O`, the Inhibition is reported as 9.61% in test [1], 4.77% in test [2] and -6.31% in test [3].

`CCCCN(CC)c1ccc2nnc(CCc3nc(-c4ccc(OCc5ccccc5)cc4)no3)n2n1`: the Inhibition is reported as 10.12% in test [1], 5.5% in test [2] and -16.46% in test [3].

On to `Cc1cc(C)c(NC(=O)Cn2nc3ccc(SC(C)(C)C)nn3c2=O)c(C)c1`, for which the Inhibition in test [1] is 14.36%; in test [2], 2.38%; in test [3] it was -25.26%.

Regarding `COc1ccc(NC(=O)Cn2nc3c(SC4CCCCC4)nccn3c2=O)cc1Cl`, the Inhibition in test [1] is reported as -2.37%; in test [2], 10.68%; in test [3], -22.74%.

On to `Cc1cccc(NC(=O)Cn2nc3c4cc(-c5ccc(Cl)cc5)nn4ccn3c2=O)c1C`, for which the Inhibition is recorded as 3.93% in test [1], 0.51% in test [2] and -23.15% in test [3].

`Cc1ccc(CSc2nnc3c(=O)n(-c4ccc(Br)cc4)ccn23)cc1`: the figures for the Inhibition in test [1], in test [2] and in test [3] were 11.07%, 8.75% and -7.86%, respectively.

Take `O=c1n(Cc2cccc(C(F)(F)F)c2)nc2ccc(S(=O)(=O)N3CCCC3)cn12`: the Inhibition is 10.57% in test [1], 0.2% in test [2] and -10.53% in test [3].

For the compound `CSc1cccc(NC(=O)Cn2c(=O)c3nnc(C)n3c3ccccc32)c1`, the values for the Inhibition in test [1], in test [2] and in test [3] were 4.53%, 4.76% and -2.25%, respectively.

For the compound `COc1cccc(-n2ccn3c(SCC(=O)c4cccc(Cl)c4)nnc3c2=O)c1`, the Inhibition was 6.31% in test [1], 2.28% in test [2] and -6.56% in test [3].

For `COc1ccc(NC(=O)Cn2nc3c4cc(-c5ccc(C)c(C)c5)nn4ccn3c2=O)cc1`, the Inhibition in test [1] is given as 9.06%; in test [2], 19.37%; in test [3], -31.22%.

As to `Cc1nnc2c(=O)n(CC(=O)Nc3ccccc3F)c3ccccc3n12`, the figures for the Inhibition in test [1], in test [2] and in test [3] were 0.65%, 3.67% and -6.39%, respectively.

`Cc1cc(C)c(NC(=O)Cn2nc3c4c5c(sc4ncn3c2=O)CCCC5)c(C)c1`: the results for the Inhibition in test [1], in test [2] and in test [3] were 7.2%, 39.7% and -18.32%, respectively.

As for `COc1cc(NC(=O)CSc2nnc3c(=O)n(-c4ccc(C)c(C)c4)ccn23)cc(OC)c1`, the Inhibition in test [1] is recorded as 2.77%; in test [2], 1.66%; in test [3], -9.37%.

Regarding `Cc1ccccc1NC(=O)Cn1nc2c3cc(-c4ccc(Cl)cc4)nn3ccn2c1=O`, the values for the Inhibition in test [1], in test [2] and in test [3] were 14.64%, 1.52% and -18.17%, respectively.

For `Cc1nnc2c(=O)n(CC(=O)NC3CCCC3)c3ccccc3n12`, the figures for the Inhibition in test [1], in test [2] and in test [3] were 6.01%, 0.18% and -17.78%, respectively.

Turning to `Cc1cc2nn(CC(=O)N3CCCC3)c(=O)n2c(Nc2ccc(C)c(F)c2)n1`, the Inhibition in test [1] is 9.72%; in test [2], 0.7%; in test [3], -5.41%.

As for `CCOC(=O)c1ccccc1NC(=O)Cn1nc2c(Oc3cccc(C)c3C)nccn2c1=O`, the figures for the Inhibition in test [1], in test [2] and in test [3] were 7.42%, 0.56% and -7.85%, respectively.

In the case of `CSc1cccc(NC(=O)Cn2nc3c(N4CCCC(C)C4)nccn3c2=O)c1` (centres undefined), the Inhibition in test [1] is 8.54%; in test [2], 6.43%; in test [3], -37.15%.

As for `CCCN(C)c1nccn2c(=O)n(CC(=O)Nc3cccc(Br)c3)nc12`, the Inhibition was 8.58% in test [1], 1.99% in test [2] and -9.25% in test [3].

For the compound `CCc1nnc2c(SCC(=O)Nc3cccc(C(C)=O)c3)nc3ccccc3n12`, the figures for the Inhibition in test [1], in test [2] and in test [3] were 17.43%, -0.1% and -10.94%, respectively.

For `CCCCc1ccc(NC(=O)Cn2nc3c(Sc4ccccc4CC)nccn3c2=O)cc1`, the Inhibition in test [1] is listed as -8.8%; in test [2], 24.82%; in test [3] it was -8.24%.
